# PubChem BioAssay AID1851 (National Center for Advancing Translational Sciences (NCATS), 2009)
# Several values for one entry are separate records, joined by “and”; a condition that tells them apart may be missing. Identical values can stand only once. Among all 16,000 compounds or so, about 2,600 (16%) were called active. Inconclusive results (about 20%) are left out. Not all results are given here. A number with no mark means an inactive call. Calls follow the shape of the dose curve; as a rule, active = well fitted curve in the direction sought with a large enough effect; inconclusive = small, poorly fitted or top-dose-only effect, or effect the other way; inactive = no such curve, though single readings can be large or run the other way. Peptide text beside a SMILES is read from it. * marks the point of attachment. Cbz = O=C(OCc1ccccc1)*
# Biological target: Cytochrome P450 2D6 (Homo sapiens) (UniProt P10635)
# Sequence (P10635 whole entry, looked up): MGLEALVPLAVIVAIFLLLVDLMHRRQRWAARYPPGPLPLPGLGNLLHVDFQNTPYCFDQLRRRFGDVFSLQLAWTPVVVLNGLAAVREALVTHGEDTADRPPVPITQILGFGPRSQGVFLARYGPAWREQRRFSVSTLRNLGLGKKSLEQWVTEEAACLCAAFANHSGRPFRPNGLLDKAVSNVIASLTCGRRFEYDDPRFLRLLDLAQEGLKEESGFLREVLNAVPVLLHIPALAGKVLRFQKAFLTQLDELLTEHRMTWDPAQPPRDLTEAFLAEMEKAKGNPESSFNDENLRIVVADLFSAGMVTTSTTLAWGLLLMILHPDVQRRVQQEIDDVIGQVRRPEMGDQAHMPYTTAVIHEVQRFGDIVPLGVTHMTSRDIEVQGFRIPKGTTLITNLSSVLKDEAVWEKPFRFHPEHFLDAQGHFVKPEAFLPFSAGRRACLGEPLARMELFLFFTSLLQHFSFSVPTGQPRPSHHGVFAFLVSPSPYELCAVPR
# Assay: Cytochrome panel assay with activity outcomes
# Conditions: recombinant CYP, pro-luciferin dealkylation, luminescence, p450-cyp2d6; series mostly up to 57.1 µM
# % is scaled to controls: 0 for no effect and ±100 for the full control effect.
Compound,AC50,"activity, negative = inhibition"
CCOC(=O)c1ccc(S(=O)(=O)Nc2ccc3cn[nH]c3c2)cc1,12.6 µM (active),
O=S(=O)(c1ccccc1)N1CCC2(CC1)CN(Cc1nccs1)C2,inactive,
COc1ccc(N2CCN(c3nc(Nc4ccc(F)cc4)nc(OC)n3)CC2)cc1,inactive,
CCC(=O)n1nc(-c2ccc(OC)cc2)nc1N,inactive,
Cc1ccc(N=Cc2nc(/C=C/c3cccc([N+](=O)[O-])c3)oc2O)cc1,inactive,
CC(C)(C)N1C(=O)[C@@H]2[C@H]3C(=CC[C@H]2C1=O)C(=O)[C@H]1O[C@H]1[C@H]3O,,11.6% [at 11.4 µM]
NCCCCCCNS(=O)(=O)c1cccc2c(Cl)cccc12,12.6 µM (active),
CC(=O)Nc1c(C)nn(-c2ccc(C)c(C)c2)c1C,inactive,
O=C(c1ccco1)N1CCC2(CC1)CCN(c1ccc(-c3ccccc3)cc1)CC2,inactive,
C=C1C(=O)O[C@@H]2[C@@H]1CC/C(C)=C\CC[C@@]1(C)O[C@H]21,inactive,
O=c1[nH]c2ccccc2c2ccccc12,inactive,
COc1ccc(C(=O)NCc2ccc(-c3nc4ccccc4s3)cc2)cc1,inactive,
Cc1ccc(CS(=O)(=O)CCC(=O)NCc2ccccn2)cc1,inactive,
COC(=O)c1cnn(C(=O)c2cc(OC)ccc2Br)c1N,inactive,
O=C(Cn1c(SCC(=O)N2CCc3ccccc3C2)nc2ccccc21)NC1CCCC1,25.1 µM (active),
CO[C@@H]1COC(=O)C/C=C\[C@H](C)[C@@H](NS(=O)(=O)c2ccc(C)cc2)COC(=O)C/C=C\[C@@H]1C,,1.88% [at 11.4 µM] and 8.18% [at 11.4 µM]
O=C(O)c1cccnc1C(=O)O,inactive,
CC1CN(C(NC(=O)C(C)(C)C)C(Cl)(Cl)Cl)CC(C)O1 (configuration not stated),inactive,
C[C@H](NC(=O)Cn1cncn1)c1ccccc1,inactive,
COc1ccc2nc(SCC(=O)NN)cc(C)c2c1,inactive,
CC(C)[C@H](NC(=O)OCc1ccccc1)C(=O)N[C@H](C=O)Cc1ccccc1 (Cbz-Val-Phe-aldehyde),inactive,
COc1ccc(NC(=O)c2cc(-c3ccccc3Cl)no2)cc1,inactive,
COc1ncc2nc(-c3cccs3)c(=O)n(CCC#N)c2n1,inactive,
COc1ccc(Cl)cc1C(=O)Nn1cnc2ccccc2c1=O,inactive,
CC(=O)NCCNc1ncnc2ccc(-c3ccccc3C#N)cc12,inactive,
COc1cc(NC(=O)Cc2c(C(=O)O)[nH]c3ccccc23)cc(OC)c1OC,inactive,

Compound,AC50,"activity, negative = inhibition"
Cc1cc(C(=O)C(=O)NC(C)C)c(C)n1-c1ccc([N+](=O)[O-])cc1,inactive,
CC1(C)Oc2ccc(C#N)cc2[C@H](N2CCCC2=O)[C@H]1O,inactive,
CC(=O)NS(=O)(=O)c1ccc(NC(=S)NC(=O)C(C)(C)C)cc1,inactive,
CN(C)C(N)=NCCC[C@H](N)C(=O)O,inactive,
Cc1cc(Oc2ccccc2)nc(NCc2ccccc2)n1,inactive,
COc1ccc2c(c1)C(=NN)c1cc(OC)ccc1-2,22.4 µM (active),
CC(C)CNC(=S)N1CCN(C)CC1,inactive,
COc1ccc2oc(-c3ccc(C)c(NC(=O)c4ccc(N5CCOCC5)c([N+](=O)[O-])c4)c3)nc2c1,inactive,
O=C(N/N=C/C1C(c2ccccc2)C1(Cl)Cl)c1cccc(Br)c1 (configuration not stated),7.08 µM (active),
CCCNC(=O)OC[C@@H]1O[C@H](CCO/N=C(\C)CCN2CCc3nc(CC)c(CC)cc3C2)C=C[C@@H]1Oc1ccc(OC)cc1,,-13.6% [at 11.4 µM]
O=C(O)/C=C\c1ccc(O)c(O)c1,inactive,
CN(Cc1ccccc1)C(=O)CC(c1ccccc1)c1cc(Cl)ccc1O (configuration not stated),8.91 µM (active),
COc1ccc(-c2nnc(-c3ccc(OCC(C)C)cc3)o2)cc1,inactive,
CCO[P@]1(=O)OC[C@@H]2O[C@H](n3cnc4c(N)ncnc43)[C@H](O)[C@@H]2O1,,4.83% [at 11.4 µM]
Cc1cccc(CN2CCN([C@@H](c3ccccc3)c3ccc(Cl)cc3)CC2)c1,3.16 µM (active),
O=C1C(CCS(=O)c2ccccc2)C(=O)N(c2ccccc2)N1c1ccccc1 (configuration not stated),inactive,
Cc1ccc(OCC(=O)NNC(=O)c2cc3ccccc3o2)cc1C,inactive,
O=S(=O)(c1ccccc1)N1CCC2(CCN(C(c3ccccc3)c3ccccc3)CC2)CC1,inactive,
CC(=O)C1=C(NC(=O)c2ccc(F)cc2)CC2C1C2(C)C (configuration not stated),inactive,
CC(=O)OC[C@@H]1O[C@@H](O/N=C2/C[C@@H](O)[C@@H](O)[C@@H]3[C@@H]4C(=O)N(c5cccc(Oc6ccccc6)c5)C(=O)[C@H]4CC[C@H]23)[C@H](OC(C)=O)[C@H](OC(C)=O)[C@@H]1OC(C)=O,,0.346% [at 11.4 µM]
CC(C)Cn1c(N)c(C(=O)CSc2ccc3c(c2)OCCO3)c(=O)n(C)c1=O,inactive,
Cc1cccc(-n2ncc3c(Nc4c(C)n(C)n(-c5ccccc5)c4=O)ncnc32)c1,inactive,
COc1ccc(/C=N/OCc2nc3c4c(ncn3n2)Oc2ccc3ccccc3c2C4c2ccccc2)cc1 (configuration not stated),inactive,
COc1ccc(-c2nnc(-c3cccnc3)o2)cc1,inactive,
CC1(C)C(=O)C(c2ccccc2)=C2CN3C(=O)N(CCc4ccccc4)C(=O)C3(Cc3ccc(F)cc3)C=C21 (configuration not stated),inactive,
O=C(OCc1ccc(Cl)cc1Cl)c1cccnc1Cl,15.8 µM (active),
